Numbering of substitutions follows the chain as printed.
Tests used:
Experiment in all cases: PBM; 200 nM protein, PBS
Settings in all cases: dsDNA, one strand shown
SIX6 [1] = biological target: T1, SIX6 (Homo sapiens, UniProt O95475 114-200, L167I)
T1 sequence: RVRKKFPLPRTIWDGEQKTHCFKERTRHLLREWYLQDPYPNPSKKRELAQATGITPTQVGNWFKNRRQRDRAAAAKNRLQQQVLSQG

SIX6 [2] = biological target: T2, SIX6 (Homo sapiens, UniProt O95475 114-200, L143V)
T2 sequence: T1 sequence with L30V, I54L

SIX6 [3] = biological target: T3, SIX6 (Homo sapiens, UniProt O95475 114-200, H141N)
T3 sequence: T1 sequence with H28N, I54L

SIX6 [4] = biological target: T4, SIX6 (Homo sapiens, UniProt O95475 114-200, T165P)
T4 sequence: T1 sequence with T52P, I54L

SIX6 [5] = biological target: T5, SIX6 (Homo sapiens, UniProt O95475 114-200, L167M)
T5 sequence: T1 sequence with I54M

SIX6 [6] = biological target: T6, SIX6 (Homo sapiens, UniProt O95475 114-200, L143M)
T6 sequence: T1 sequence with L30M, I54L

SIX6 [7] = biological target: T7, SIX6 (Homo sapiens, UniProt O95475 114-200, L143I)
T7 sequence: T1 sequence with L30I, I54L

SIX6 [8] = biological target: T8, SIX6 (Homo sapiens, UniProt O95475 114-200, T165G)
T8 sequence: T1 sequence with T52G, I54L

SIX6 [9] = biological target: T9, SIX6 (Homo sapiens, UniProt O95475 114-200, T139Q)
T9 sequence: T1 sequence with T26Q, I54L

SIX6 [10] = biological target: T10, SIX6 (Homo sapiens, UniProt O95475 114-200, T165A)
T10 sequence: T1 sequence with T52A, I54L

SIX6 [11] = biological target: T11, SIX6 (Homo sapiens, UniProt O95475 114-200, L167V)
T11 sequence: T1 sequence with I54V

SIX6 [12] = biological target: T12, SIX6 (Homo sapiens, UniProt O95475 114-200)
T12 sequence: T1 sequence with I54L

SIX6 [13] = biological target: T13, SIX6 (Homo sapiens, UniProt O95475 114-200, T165I)
T13 sequence: T1 sequence with T52I, I54L

HOXA2 [14] = biological target: HOXA2 (Homo sapiens, UniProt O43364 129-215, R185T)
HOXA2 [15] = biological target: HOXA2 (Homo sapiens, UniProt O43364 129-215, R185K)
HOXA2 [16] = biological target: HOXA2 (Homo sapiens, UniProt O43364 129-215, Y150S)
HOXA2 [17] = biological target: HOXA2 (Homo sapiens, UniProt O43364 129-215)
Chain of HOXA2 (Homo sapiens, UniProt O43364 129-215) (O43364 129-215): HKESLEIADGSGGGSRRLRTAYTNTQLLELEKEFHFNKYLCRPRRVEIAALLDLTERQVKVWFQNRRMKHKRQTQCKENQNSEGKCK

Chain of HOXA2 (Homo sapiens, UniProt O43364 129-215, R185K) (O43364 129-215 R185K): as the sequence (O43364 129-215) above, with R57K counted along it
Chain of HOXA2 (Homo sapiens, UniProt O43364 129-215, R185T) (O43364 129-215 R185T): as the sequence (O43364 129-215) above, with R57T counted along it
Chain of HOXA2 (Homo sapiens, UniProt O43364 129-215, Y150S) (O43364 129-215 Y150S): as the sequence (O43364 129-215) above, with Y22S counted along it

**Q.** What does the source list for CGGCCACC?
**A.** binding signal (SIX6 [1]): 8.7 upbm affinity estimate (log intensity, higher = more binding, comparable within an allelic series); binding signal (SIX6 [2]): 8.6 upbm affinity estimate (log intensity, higher = more binding, comparable within an allelic series); binding signal (SIX6 [3]): 8.63 upbm affinity estimate (log intensity, higher = more binding, comparable within an allelic series); binding signal (SIX6 [4]): 8.71 upbm affinity estimate (log intensity, higher = more binding, comparable within an allelic series); binding signal (SIX6 [5]): 8.67 upbm affinity estimate (log intensity, higher = more binding, comparable within an allelic series); binding signal (SIX6 [6]): 8.54 upbm affinity estimate (log intensity, higher = more binding, comparable within an allelic series); binding signal (SIX6 [7]): 8.75 upbm affinity estimate (log intensity, higher = more binding, comparable within an allelic series); binding signal (SIX6 [8]): 8.72 upbm affinity estimate (log intensity, higher = more binding, comparable within an allelic series); binding signal (SIX6 [9]): 8.67 upbm affinity estimate (log intensity, higher = more binding, comparable within an allelic series); binding signal (SIX6 [10]): 8.71 upbm affinity estimate (log intensity, higher = more binding, comparable within an allelic series); binding signal (SIX6 [11]): 8.66 upbm affinity estimate (log intensity, higher = more binding, comparable within an allelic series); binding signal (SIX6 [12]): 8.55 upbm affinity estimate (log intensity, higher = more binding, comparable within an allelic series); binding signal (SIX6 [13]): 8.64 upbm affinity estimate (log intensity, higher = more binding, comparable within an allelic series)

**Q.** With CGCGTGGC as the sequence, how does the binding signal (SIX6 [1]) read?
**A.** 9.04 upbm affinity estimate (log intensity, higher = more binding, comparable within an allelic series)

**Q.** What about the binding signal (SIX6 [2]) of the same sequence?
**A.** 8.85 upbm affinity estimate (log intensity, higher = more binding, comparable within an allelic series)

**Q.** And the binding signal (SIX6 [3])?
**A.** 9.07 upbm affinity estimate (log intensity, higher = more binding, comparable within an allelic series)

**Q.** And the binding signal (SIX6 [4])?
**A.** 8.86 upbm affinity estimate (log intensity, higher = more binding, comparable within an allelic series)

**Q.** What about the binding signal (SIX6 [5]) of the same sequence?
**A.** 8.92 upbm affinity estimate (log intensity, higher = more binding, comparable within an allelic series)

**Q.** And the binding signal (SIX6 [6])?
**A.** 8.96 upbm affinity estimate (log intensity, higher = more binding, comparable within an allelic series)

**Q.** What about the binding signal (SIX6 [7]) of the same sequence?
**A.** 8.93 upbm affinity estimate (log intensity, higher = more binding, comparable within an allelic series)

**Q.** What about the binding signal (SIX6 [8]) of the same sequence?
**A.** 9 upbm affinity estimate (log intensity, higher = more binding, comparable within an allelic series)

**Q.** What about the binding signal (HOXA2 [14]) of the same sequence?
**A.** 7.16 upbm affinity estimate (log intensity, higher = more binding, comparable within an allelic series)

**Q.** What about the binding signal (SIX6 [9]) of the same sequence?
**A.** 9.1 upbm affinity estimate (log intensity, higher = more binding, comparable within an allelic series)

**Q.** And the binding signal (SIX6 [10])?
**A.** 8.98 upbm affinity estimate (log intensity, higher = more binding, comparable within an allelic series)

**Q.** And the binding signal (HOXA2 [15])?
**A.** 10.4 upbm affinity estimate (log intensity, higher = more binding, comparable within an allelic series)

**Q.** And the binding signal (SIX6 [11])?
**A.** 8.96 upbm affinity estimate (log intensity, higher = more binding, comparable within an allelic series)

**Q.** And the binding signal (SIX6 [12])?
**A.** 8.97 upbm affinity estimate (log intensity, higher = more binding, comparable within an allelic series)

**Q.** What about the binding signal (SIX6 [13]) of the same sequence?
**A.** 9.02 upbm affinity estimate (log intensity, higher = more binding, comparable within an allelic series)

**Q.** What about the binding signal (HOXA2 [16]) of the same sequence?
**A.** 10.3 upbm affinity estimate (log intensity, higher = more binding, comparable within an allelic series)

**Q.** What about the binding signal (HOXA2 [17]) of the same sequence?
**A.** 7.31 upbm affinity estimate (log intensity, higher = more binding, comparable within an allelic series)

**Q.** Which results are given for CAGCGCCG?
**A.** binding signal (SIX6 [1]): 8.83 upbm affinity estimate (log intensity, higher = more binding, comparable within an allelic series); binding signal (SIX6 [2]): 8.75 upbm affinity estimate (log intensity, higher = more binding, comparable within an allelic series); binding signal (SIX6 [3]): 8.78 upbm affinity estimate (log intensity, higher = more binding, comparable within an allelic series); binding signal (SIX6 [4]): 8.87 upbm affinity estimate (log intensity, higher = more binding, comparable within an allelic series); binding signal (SIX6 [5]): 8.78 upbm affinity estimate (log intensity, higher = more binding, comparable within an allelic series); binding signal (SIX6 [6]): 8.76 upbm affinity estimate (log intensity, higher = more binding, comparable within an allelic series); binding signal (SIX6 [7]): 8.8 upbm affinity estimate (log intensity, higher = more binding, comparable within an allelic series); binding signal (SIX6 [8]): 8.83 upbm affinity estimate (log intensity, higher = more binding, comparable within an allelic series); binding signal (SIX6 [9]): 8.77 upbm affinity estimate (log intensity, higher = more binding, comparable within an allelic series); binding signal (SIX6 [10]): 8.74 upbm affinity estimate (log intensity, higher = more binding, comparable within an allelic series); binding signal (SIX6 [11]): 8.79 upbm affinity estimate (log intensity, higher = more binding, comparable within an allelic series); binding signal (SIX6 [12]): 8.78 upbm affinity estimate (log intensity, higher = more binding, comparable within an allelic series); binding signal (SIX6 [13]): 8.74 upbm affinity estimate (log intensity, higher = more binding, comparable within an allelic series)

**Q.** How did the binding signal (SIX6 [1]) turn out when CCCAGCCG was run?
**A.** 9.06 upbm affinity estimate (log intensity, higher = more binding, comparable within an allelic series)

**Q.** What about the binding signal (SIX6 [2]) of the same sequence?
**A.** 8.82 upbm affinity estimate (log intensity, higher = more binding, comparable within an allelic series)

**Q.** What about the binding signal (SIX6 [3]) of the same sequence?
**A.** 9.12 upbm affinity estimate (log intensity, higher = more binding, comparable within an allelic series)

**Q.** What about the binding signal (SIX6 [4]) of the same sequence?
**A.** 8.84 upbm affinity estimate (log intensity, higher = more binding, comparable within an allelic series)

**Q.** And the binding signal (SIX6 [5])?
**A.** 9.01 upbm affinity estimate (log intensity, higher = more binding, comparable within an allelic series)

**Q.** And the binding signal (SIX6 [6])?
**A.** 8.87 upbm affinity estimate (log intensity, higher = more binding, comparable within an allelic series)

**Q.** And the binding signal (SIX6 [7])?
**A.** 8.92 upbm affinity estimate (log intensity, higher = more binding, comparable within an allelic series)

**Q.** And the binding signal (SIX6 [8])?
**A.** 9.07 upbm affinity estimate (log intensity, higher = more binding, comparable within an allelic series)

**Q.** What about the binding signal (SIX6 [9]) of the same sequence?
**A.** 9.24 upbm affinity estimate (log intensity, higher = more binding, comparable within an allelic series)

**Q.** And the binding signal (SIX6 [10])?
**A.** 9.06 upbm affinity estimate (log intensity, higher = more binding, comparable within an allelic series)

**Q.** What about the binding signal (SIX6 [11]) of the same sequence?
**A.** 8.98 upbm affinity estimate (log intensity, higher = more binding, comparable within an allelic series)

**Q.** And the binding signal (SIX6 [12])?
**A.** 9.03 upbm affinity estimate (log intensity, higher = more binding, comparable within an allelic series)

**Q.** And the binding signal (SIX6 [13])?
**A.** 9.05 upbm affinity estimate (log intensity, higher = more binding, comparable within an allelic series)

**Q.** Which results are given for GGGGGGAC?
**A.** binding signal (SIX6 [1]): 8.99 upbm affinity estimate (log intensity, higher = more binding, comparable within an allelic series); binding signal (SIX6 [2]): 8.81 upbm affinity estimate (log intensity, higher = more binding, comparable within an allelic series); binding signal (SIX6 [3]): 8.96 upbm affinity estimate (log intensity, higher = more binding, comparable within an allelic series); binding signal (SIX6 [4]): 8.71 upbm affinity estimate (log intensity, higher = more binding, comparable within an allelic series); binding signal (SIX6 [5]): 8.97 upbm affinity estimate (log intensity, higher = more binding, comparable within an allelic series); binding signal (SIX6 [6]): 8.91 upbm affinity estimate (log intensity, higher = more binding, comparable within an allelic series); binding signal (SIX6 [7]): 8.72 upbm affinity estimate (log intensity, higher = more binding, comparable within an allelic series); binding signal (SIX6 [8]): 8.92 upbm affinity estimate (log intensity, higher = more binding, comparable within an allelic series); binding signal (SIX6 [9]): 8.93 upbm affinity estimate (log intensity, higher = more binding, comparable within an allelic series); binding signal (SIX6 [10]): 9 upbm affinity estimate (log intensity, higher = more binding, comparable within an allelic series); binding signal (SIX6 [11]): 8.74 upbm affinity estimate (log intensity, higher = more binding, comparable within an allelic series); binding signal (SIX6 [12]): 8.93 upbm affinity estimate (log intensity, higher = more binding, comparable within an allelic series); binding signal (SIX6 [13]): 8.96 upbm affinity estimate (log intensity, higher = more binding, comparable within an allelic series)

From PMC11006913
